This passage reports composite z-score and z-score results from PubChem BioAssay.

Activity calls are given as the source filed them. Unless noted, no rule for the calls is given here.

The nature of assay [1]: anti-His antibody binders, primary screen, artefact control for SMM control protein annotation, biochemical, small-molecule microarray, 635 nm fluorescence (AID 1128).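 Also: score merges feature fluorescence with signal-to-noise for each printed compound spot.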 Conditions: anti-His Alexa647 antibody binding, higher = more signal.
The test system of assay [2] is Human papillomavirus type 1a E7 protein (residues 1-88). In words: HPV1a E7 small-molecule binders, primary screen, biochemical, small-molecule microarray, residues 1-88, 635 nm (AID 1129). Conditions: small-molecule microarray binding, fluorescence 635 nm; higher = more signal.
Assay [3] addresses Focal adhesion kinase 1 (Homo sapiens) (UniProt Q05397). In words: small-molecule microarray binders of FAK, primary screen, biochemical, 635/667 nm fluorescence, BSA, DTT (AID 1130).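 Also: composite of spot emission at 667 nm and signal to noise over triplicate slides.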 Conditions: PTK2 binding, 635 nm fluorescence, higher = more signal.
For assay [4], the system named is Fibrinogen (Alexa647-labelled). In words: fibrinogen binders on compound microarrays, profiling panel, artefact control for SMM control-protein annotation, biochemical, small-molecule microarray, 635/667 nm fluorescence (AID 1131).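 Also: z-score merges 667 nm fluorescence with per-spot signal-to-noise over triplicate slides.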 Conditions: fibrinogen-A647 binding fluorescence, higher = more signal.
Assay [5] deals with Follistatin (Homo sapiens) (UniProt P19883). Kind of assay: follistatin binders on small-molecule microarrays, primary screen, biochemical, small-molecule microarray, 635/667 nm fluorescence (AID 1132). The conditions noted are these: FST binding, 635 nm fluorescence, higher = more signal.
Follistatin (Homo sapiens), sequence (P19883 whole entry, looked up): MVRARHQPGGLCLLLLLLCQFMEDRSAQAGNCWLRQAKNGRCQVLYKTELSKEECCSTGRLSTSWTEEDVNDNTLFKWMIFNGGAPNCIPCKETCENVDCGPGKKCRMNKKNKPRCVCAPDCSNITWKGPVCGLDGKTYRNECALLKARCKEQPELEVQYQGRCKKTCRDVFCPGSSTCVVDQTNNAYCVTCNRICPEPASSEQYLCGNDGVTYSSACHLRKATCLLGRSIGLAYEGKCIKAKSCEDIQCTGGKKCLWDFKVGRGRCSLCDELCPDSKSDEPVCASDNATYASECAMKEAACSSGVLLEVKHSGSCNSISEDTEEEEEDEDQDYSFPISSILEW
Assay [6] addresses Fibroblast growth factor 2 (Homo sapiens) (UniProt P09038). Kind of assay: FGF2 binders on small-molecule microarrays, primary screen, biochemical, small-molecule microarray, 635/667 nm fluorescence (AID 1133). Conditions: small-molecule microarray binding, FGF2, fluorescence 635/667; higher = more signal.
Assay [7] can be described thus: mitochondrial membrane potential change in A549 cells, profiling panel, cell-based, JC-1 fluorescence, basal, 24 h, 100 nL (AID 1138).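 Also: A549 lung adenocarcinoma cells under basal conditions with no added stimulus; test concentration not given here.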 Conditions: higher = more signal.
A further assay deals with Lefty1. Kind of assay: Lefty1 binders on small-molecule microarrays, primary screen, biochemical, small-molecule microarray, 635/667 nm fluorescence (AID 1139). The conditions noted are these: small-molecule microarray binding, fluorescence 635/667; higher = more signal.
Assay [8] has as its system wheat germ agglutinin (Triticum aestivum), Alexa647-labelled. Kind of assay: wheat germ agglutinin binders on compound microarrays, profiling panel, artefact control for SMM control-protein annotation, biochemical, small-molecule microarray, 635/667 nm fluorescence (AID 1140).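 Also: score merges 667 nm feature emission with signal to noise over triplicate slides.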 Conditions: WGA-A647 binding, 635 nm fluorescence, higher = more signal.
In assay [9] the target is Luciferin 4-monooxygenase (Photinus pyralis) (UniProt P08659). Kind of assay: firefly luciferase enzyme inhibitors, primary screen, biochemical, luminescence, purified enzyme, 2006 set (AID 1141).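 Also: cell-free assay with purified firefly luciferase at 100 ng per well in PBS; test concentration not given here.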 Conditions: SteadyGlo luminescence, 30 min, higher = more signal, called active from +8 up or from −8 down.
Luciferin 4-monooxygenase (Photinus pyralis), sequence (P08659 whole entry, looked up): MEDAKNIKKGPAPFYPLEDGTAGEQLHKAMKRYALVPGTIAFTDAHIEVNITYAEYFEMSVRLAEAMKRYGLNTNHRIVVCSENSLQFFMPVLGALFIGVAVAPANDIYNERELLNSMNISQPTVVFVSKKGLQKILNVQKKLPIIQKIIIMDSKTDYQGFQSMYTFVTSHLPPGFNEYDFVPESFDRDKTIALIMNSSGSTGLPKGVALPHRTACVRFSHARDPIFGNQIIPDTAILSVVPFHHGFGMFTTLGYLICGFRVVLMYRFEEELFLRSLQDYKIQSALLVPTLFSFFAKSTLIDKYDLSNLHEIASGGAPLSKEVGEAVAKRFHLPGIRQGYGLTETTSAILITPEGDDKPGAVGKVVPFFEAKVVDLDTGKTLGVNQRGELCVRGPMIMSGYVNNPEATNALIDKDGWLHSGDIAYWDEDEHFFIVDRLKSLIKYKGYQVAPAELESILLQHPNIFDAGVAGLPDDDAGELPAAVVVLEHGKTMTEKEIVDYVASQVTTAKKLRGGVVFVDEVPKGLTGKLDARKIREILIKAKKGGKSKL
Assay [10] has as its system Wnt5a (protein binding on small-molecule microarray). Kind of assay: Wnt5a binders on small-molecule microarray, primary screen, biophysical, 635/667 nm fluorescence (AID 1142).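 Also: fluorescence read at 667 nm with signal to noise per printed feature.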 The conditions noted are these: 635 nm fluorescence, higher = more signal.
A short description of assay [11]: cell viability in Huh7 cells, primary screen, cytotoxicity control for HCV replication inhibitor project, CellTiter-Glo luminescence, basal, 48 h (AID 1143).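 Also: Huh7 hepatoma cells carrying a hepatitis C replication reporter with no stimulus; test concentration not given here.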 Conditions: Huh7 HCV replicon, higher = more signal, called active from +8 up or from −8 down.
The nature of assay [12]: P. aeruginosa biofilm formation inhibitors, primary screen, PAO1 strain, BacTiter-Glo luminescence, LB-PBS (AID 1144). Conditions: 12 h, higher = more signal.
Assay [13] in a line: CREB reporter modulators without forskolin, primary screen, cell-based, PC12, CRE-LacZ reporter, unstimulated (AID 1145). Conditions: no forskolin, luminescence, 4.5 h, higher = more signal, called active from +8 up or from −8 down.
A short description of assay [14]: CREB reporter modulators under forskolin, primary screen, cell-based, PC12, CRE-LacZ reporter, forskolin-stimulated (AID 1146).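 Also: PC12 cells with 6xCRE LacZ reporter stimulated by forskolin 10 µM; beta-galactosidase reporter signal reflecting CREB driven transcription.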 Conditions: luminescence, 4.5 h, higher = more signal, called active from +8 up or from −8 down.
Assay [15] has as its target Streptavidin (Streptomyces avidinii) (UniProt P22629). Kind of assay: streptavidin binders on small-molecule microarray, primary screen, artefact control for SMM compound annotation, biophysical, 635/667 nm fluorescence (AID 1147).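 Also: signal reflects streptavidin binding to arrayed compounds as a control protein.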 The conditions noted are these: streptavidin binding, higher = more signal.
A short description of assay [16]: small-molecule binders of probe aInhba, primary screen, biochemical, small-molecule microarray, 635/667 nm fluorescence (AID 1148).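 Also: score merges 667nm spot fluorescence with signal-to-noise for antibody binding to printed compounds.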 Conditions: higher = more signal.
In assay [17] the target is Torsin-1A (Homo sapiens) (UniProt O14656). Kind of assay: torsin A binders from cell lysate, primary screen, small-molecule microarray, wild-type, 635/667 nm (AID 1149). The conditions noted are these: COS7 hTOR1A-WT lysate, 635 nm fluorescence, higher = more signal.
Torsin-1A (Homo sapiens), sequence (O14656 whole entry, looked up): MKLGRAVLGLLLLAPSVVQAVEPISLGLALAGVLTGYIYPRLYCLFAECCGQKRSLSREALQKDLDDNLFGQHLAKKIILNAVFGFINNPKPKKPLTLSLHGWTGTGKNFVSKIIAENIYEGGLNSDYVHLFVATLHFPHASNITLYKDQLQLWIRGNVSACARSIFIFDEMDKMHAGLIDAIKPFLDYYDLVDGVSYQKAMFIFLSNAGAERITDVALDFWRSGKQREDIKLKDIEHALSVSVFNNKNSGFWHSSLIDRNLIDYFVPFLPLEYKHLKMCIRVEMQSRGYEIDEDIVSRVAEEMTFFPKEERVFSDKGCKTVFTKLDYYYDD
Assay [18] has the same target. In words: small-molecule binders of mutant TOR1A in lysate, primary screen, cell lysate, small-molecule microarray, COS7 lysate, 635/667 nm fluorescence (AID 1150).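 Also: score pools 667 nm emission and signal to noise measuring lysate protein binding.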 The conditions noted are these: COS7 hTOR1A mutant lysate, 635 nm fluorescence, higher = more signal.
The test system of assay [19] is Sonic hedgehog protein (Shh). Kind of assay: small-molecule binders of Shh protein, primary screen, biochemical, small-molecule microarray, 635/667 nm fluorescence (AID 1151).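 Also: Shh protein binding to compounds spotted on small-molecule microarray slides; score combines spot fluorescence intensity with signal-to-noise across triplicate slides.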 The conditions noted are these: small-molecule microarray binding, 635 nm fluorescence; higher = more signal.

Fibroblast growth factor 2 (Homo sapiens), sequence (P09038 whole entry, looked up): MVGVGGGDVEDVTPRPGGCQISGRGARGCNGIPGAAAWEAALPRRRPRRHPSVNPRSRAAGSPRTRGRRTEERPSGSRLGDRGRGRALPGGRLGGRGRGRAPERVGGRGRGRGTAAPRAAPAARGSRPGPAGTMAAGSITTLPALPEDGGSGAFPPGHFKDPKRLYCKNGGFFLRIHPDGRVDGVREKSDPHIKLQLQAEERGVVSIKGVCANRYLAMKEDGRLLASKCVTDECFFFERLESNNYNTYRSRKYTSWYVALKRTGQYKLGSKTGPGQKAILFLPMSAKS
Focal adhesion kinase 1 (Homo sapiens), sequence (Q05397 whole entry, looked up): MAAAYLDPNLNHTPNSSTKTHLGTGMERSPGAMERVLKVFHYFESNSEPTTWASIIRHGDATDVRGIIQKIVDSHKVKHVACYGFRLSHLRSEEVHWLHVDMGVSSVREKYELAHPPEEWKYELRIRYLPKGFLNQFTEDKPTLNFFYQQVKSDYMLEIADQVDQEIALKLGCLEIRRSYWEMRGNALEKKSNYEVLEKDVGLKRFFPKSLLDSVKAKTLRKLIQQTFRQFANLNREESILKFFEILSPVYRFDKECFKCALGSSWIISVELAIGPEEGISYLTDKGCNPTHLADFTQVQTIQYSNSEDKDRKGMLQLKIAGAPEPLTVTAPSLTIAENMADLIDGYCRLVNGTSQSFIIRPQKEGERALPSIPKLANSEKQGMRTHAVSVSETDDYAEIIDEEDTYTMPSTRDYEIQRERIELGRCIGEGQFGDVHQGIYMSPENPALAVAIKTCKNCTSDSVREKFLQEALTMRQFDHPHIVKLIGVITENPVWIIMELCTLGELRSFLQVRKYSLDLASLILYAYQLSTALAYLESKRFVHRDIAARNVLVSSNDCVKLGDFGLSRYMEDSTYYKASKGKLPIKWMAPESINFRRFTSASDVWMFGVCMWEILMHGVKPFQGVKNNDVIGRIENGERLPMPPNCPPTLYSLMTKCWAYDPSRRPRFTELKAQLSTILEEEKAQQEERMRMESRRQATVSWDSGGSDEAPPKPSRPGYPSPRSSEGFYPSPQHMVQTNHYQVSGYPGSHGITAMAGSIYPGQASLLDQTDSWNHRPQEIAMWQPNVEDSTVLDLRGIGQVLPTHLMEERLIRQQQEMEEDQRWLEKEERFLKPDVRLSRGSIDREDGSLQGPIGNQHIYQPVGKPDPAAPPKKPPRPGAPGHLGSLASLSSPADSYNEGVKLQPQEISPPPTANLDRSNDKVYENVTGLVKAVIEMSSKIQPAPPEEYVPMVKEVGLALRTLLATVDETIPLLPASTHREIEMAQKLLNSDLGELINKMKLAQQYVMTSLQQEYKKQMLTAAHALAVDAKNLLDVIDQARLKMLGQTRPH
Streptavidin (Streptomyces avidinii), sequence (P22629 whole entry, looked up): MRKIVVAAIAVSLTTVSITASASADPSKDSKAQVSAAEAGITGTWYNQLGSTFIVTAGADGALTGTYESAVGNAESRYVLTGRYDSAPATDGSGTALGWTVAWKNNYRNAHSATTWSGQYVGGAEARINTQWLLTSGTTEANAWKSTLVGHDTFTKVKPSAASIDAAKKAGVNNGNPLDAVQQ

For `NC(=O)NCC#Cc1ccc2c(c1)[C@]1(C(=O)N2)[C@H](C(=O)O)[C@H]2C(=O)O[C@H](c3ccccc3)[C@H](c3ccccc3)N2[C@@H]1c1ccc(O)cc1`, the composite z-score was 0.0795 in [1]; 0.0885 in [2]; 0.06 in assay [3]; 0.972 in assay [4]; 1.31 in [5]; 0.153 in [6]. Moreover, the composite z-score was 0.654 in the assay on Lefty1; 0.642 in [8]; -0.0543 in assay [10]; 1.48 in assay [15]; 0.174 in assay [16]; -0.359 in the assay with Torsin-1A (Homo sapiens) [17]. In addition, the composite z-score was -0.245 in the assay with Torsin-1A (Homo sapiens) [18] and 1.02 in assay [19]. Also, the z-score in [7] was -1.01; in assay [9] it was -1.5 (inactive); in assay [11], 0.164 (inactive); in assay [12] it was -0.36 (inactive); in assay [13], 0.892 (inactive); in [14] it was -0.89 (inactive).
With `CCOC(=O)C[C@H]1[C@H](OC(=O)c2ccc(-c3ccccc3)cc2)[C@@H](NC(=O)c2ccccc2)c2cc(OCCCO)ccc2N1C(=O)c1ccc2ccccc2n1`, the composite z-score was 0.241 in assay [1]; 1.06 in assay [2]; 0.426 in assay [3]; 0.836 in assay [4]; -0.0321 in assay [5]; -0.0974 in assay [6]. The composite z-score was -0.329 in the assay with Lefty1; 0.693 in assay [8]; 0.278 in assay [10]; 0.255 in [15]; 0.368 in assay [16]; 0.181 in the assay with Torsin-1A (Homo sapiens) [17]. The composite z-score was 0.757 with Torsin-1A (Homo sapiens) [18] and -0.0315 in assay [19]. Moreover, the z-score in assay [7] is -0.0602; in [9] it was 0.0119 (inactive); in [11], 0.775 (inactive); in [12] it was 0.577 (inactive); in [13], -0.882 (inactive); in assay [14], -0.127 (inactive).
`COCCOC(=O)N1C(=O)[C@@]2(c3cc(C#CCCO)ccc31)[C@H](c1ccc(O)cc1)N1[C@H](c3ccccc3)[C@H](c3ccccc3)OC(=O)[C@H]1[C@@H]2C(=O)N1CCN(c2ncccn2)CC1`: the composite z-score came out at 1.34 in assay [1]; 1.25 in assay [2]; 1.26 in assay [3]; 0.959 in assay [4]; 1 in assay [5]; 0.986 in [6]. In addition, the composite z-score with Lefty1 is 0.883; in [8], 0.932; in [10] it was 0.449; in [15], 0.842; in assay [16], 1.62; with Torsin-1A (Homo sapiens) [17] it was 0.852. Moreover, the composite z-score with Torsin-1A (Homo sapiens) [18] is 0.606; in [19], 1.53. The z-score is 0.00649 in assay [7]; 0.832 (inactive) in assay [9]; -1.97 (inactive) in [11]; -0.185 (inactive) in assay [12]; -0.459 (inactive) in assay [13]; 0.648 (inactive) in assay [14].
`O=C1O[C@H](c2ccccc2)[C@H](c2ccccc2)N2[C@H]1[C@@H](C(=O)N1CCN(c3ncccn3)CC1)[C@]1(C(=O)Nc3ccc(C#CC4=CCCCC4)cc31)[C@H]2c1ccccc1OCCO`: the composite z-score came out at 1.5 in [1]; 1.18 in [2]; 0.543 in [3]; 0.916 in assay [4]; 1.34 in assay [5]; 1.3 in assay [6]. The composite z-score in the assay with Lefty1 amounted to 1.16; in [8], 1.07; in assay [10], 0.406; in [15], 0.895; in assay [16], 0.772; with Torsin-1A (Homo sapiens) [17], 0.0637. Moreover, the composite z-score in the assay with Torsin-1A (Homo sapiens) [18] amounted to 0.0096; in assay [19] it was 1.79. Moreover, the z-score in [7] was -1.01; in assay [9], -0.662 (inactive); in assay [11], -3.34 (inactive); in assay [12], -0.869 (inactive); in [13], -0.581 (inactive); in assay [14], -0.111 (inactive).
On to `CCN(CC)c1ccc(N2CC=CC34O[C@@H]5/C=C\CCC(C)OC(=O)C5[C@H]3C(=O)N(CCCCCO)[C@@H]4C2=O)cc1` (stereo not given in full), for which the composite z-score in assay [1] was -0.117; in assay [2], -0.886; in assay [3] it was -0.336; in [4] it was -0.899; in assay [5] it was -0.614; in assay [6], -0.48. The composite z-score is -0.978 in the assay with Lefty1; 0.208 in [8]; -0.408 in assay [10]; -1.1 in assay [15]; -0.016 in [16]; -1.47 with Torsin-1A (Homo sapiens) [17]. The composite z-score with Torsin-1A (Homo sapiens) [18] was -1.59; in assay [19], -0.0874. Moreover, the z-score in assay [7] was 0.105; in assay [9] it was -0.659 (inactive); in assay [11] it was 0.16 (inactive); in assay [12] it was 1.24 (inactive); in assay [13] it was 1.16 (inactive); in [14], -0.418 (inactive).
